# Reference: the supplement of paper PMC4022240
# ± gives the standard deviation.
# Columns and labels:
# Assay in all cases: peptide microarray binding signal (635 nm), min-max normalized on array (fraction of array maximum); higher = stronger binding
# Details in all cases: peptide region: H3 1-13
# [1] = target: T1, HaloTag-ATRX ADD domain (163-292)
# T1 chain: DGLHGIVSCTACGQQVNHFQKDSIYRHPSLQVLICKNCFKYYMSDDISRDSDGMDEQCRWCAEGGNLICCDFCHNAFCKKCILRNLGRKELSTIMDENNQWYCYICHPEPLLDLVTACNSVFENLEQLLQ
# Method: (§1)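 Histone 13-mer peptides were synthesized as cellulose conjugates with a C-terminal 20-atom PEG linker and printed in triplicate on nitrocellulose. The sequence given is the unmodified backbone; PTMs (Kme1/2/3, Kac, Sph/Tph, Rme/Rme2a/Rme2s, Rcit) are listed in the label and the 'peptide modifications' condition. Slides were probed at 4 °C for 1 h with biotin-labelled (HQ)5-HaloTag reader fusions (ATRX-ADD, ING2-PHD) then streptavidin-Alexa647, or with rabbit histone antibodies then anti-rabbit Alexa647. The mean 635 nm signal of the triplicate spots was scaled 0-1 between the lowest and highest values on each array.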
# [2] = target: HaloTag-ING2 PHD (mouse Ing2 200-280)
# Method: as §1
# [3] = target: anti-H3K4me3 antibody ab8580
# Method: as §1
# [4] = target: anti-H3K9me3 antibody ab8898
# Method: as §1
# [5] = peptide modifications: H3K9me3, binder concentration: 1:2,000 dilution
# [6] = peptide modifications: H3K9me3, binder concentration: 1:10,000 dilution
# [7] = peptide modifications: H3K4me3 H3K9me2, binder concentration: 1:2,000 dilution
# [8] = peptide modifications: H3K4me3 H3K9me2, binder concentration: 1:10,000 dilution
# [9] = peptide modifications: H3K9me2 H3S10ph, binder concentration: 1:2,000 dilution
# [10] = peptide modifications: H3K9me2 H3S10ph, binder concentration: 1:10,000 dilution
# [11] = peptide modifications: H3K9me3 H3S10ph, binder concentration: 1:2,000 dilution
# [12] = peptide modifications: H3K9me3 H3S10ph, binder concentration: 1:10,000 dilution
# [13] = peptide modifications: H3K9me1, binder concentration: 1:2,000 dilution
# [14] = peptide modifications: H3K9me1, binder concentration: 1:10,000 dilution
# [15] = peptide modifications: H3R2cit H3K4me2, binder concentration: 1:2,000 dilution
# [16] = peptide modifications: H3R2cit H3K4me2, binder concentration: 1:10,000 dilution
# [17] = peptide modifications: H3K4me3 H3K9me3, binder concentration: 1:2,000 dilution
# [18] = peptide modifications: H3K4me3 H3K9me3, binder concentration: 1:10,000 dilution
# [19] = peptide modifications: H3K9ac H3S10ph, binder concentration: 1:2,000 dilution
# [20] = peptide modifications: H3R2cit H3K4ac, binder concentration: 1:2,000 dilution
# [21] = peptide modifications: H3R2cit H3K4ac, binder concentration: 1:10,000 dilution
# [22] = peptide modifications: H3R2cit H3K9ac, binder concentration: 1:2,000 dilution
# [23] = peptide modifications: H3R2cit H3K9ac, binder concentration: 1:10,000 dilution
binder,measurement,setting,value
ARTKQTARKSTGG [H3 1-13 A R T K Q T A R Kme3 S T G G],peptide microarray binding signal,"[1]; peptide modifications: H3K9me3, binder concentration: 50 nM",0.422 ± 0.025
same,peptide microarray binding signal,"[1]; peptide modifications: H3K9me3, binder concentration: 500 nM",0.417 ± 0.049
same,peptide microarray binding signal,"[2]; peptide modifications: H3K9me3, binder concentration: 10 nM",0.0205 ± 0.0055
same,peptide microarray binding signal,"[2]; peptide modifications: H3K9me3, binder concentration: 100 nM",0.0183 ± 0.0029
same,peptide microarray binding signal,[3]; [5],0.0544 ± 0.038
same,peptide microarray binding signal,[3]; [6],0.0262 ± 0.0086
same,peptide microarray binding signal,[4]; [5],0.228 ± 0.047
same,peptide microarray binding signal,[4]; [6],0.169 ± 0.11
ARTKQTARKSTGG [H3 1-13 A R T Kme3 Q T A R Kme2 S T G G],peptide microarray binding signal,"[1]; peptide modifications: H3K4me3 H3K9me2, binder concentration: 50 nM",0.0174 ± 0.00053
same,peptide microarray binding signal,"[1]; peptide modifications: H3K4me3 H3K9me2, binder concentration: 500 nM",0.0402 ± 0.003
same,peptide microarray binding signal,"[2]; peptide modifications: H3K4me3 H3K9me2, binder concentration: 10 nM",0.735 ± 0.11
same,peptide microarray binding signal,"[2]; peptide modifications: H3K4me3 H3K9me2, binder concentration: 100 nM",0.869 ± 0.12
same,peptide microarray binding signal,[3]; [7],0.929 ± 0.063
same,peptide microarray binding signal,[3]; [8],0.889 ± 0.23
same,peptide microarray binding signal,[4]; [7],0.11 ± 0.025
same,peptide microarray binding signal,[4]; [8],0.0347 ± 0.004
ARTKQTARKSTGG [H3 1-13 A R T K Q T A R Kme2 Sph T G G],peptide microarray binding signal,"[1]; peptide modifications: H3K9me2 H3S10ph, binder concentration: 50 nM",0.0356 ± 0.0038
same,peptide microarray binding signal,"[1]; peptide modifications: H3K9me2 H3S10ph, binder concentration: 500 nM",0.0593 ± 0.0025
same,peptide microarray binding signal,"[2]; peptide modifications: H3K9me2 H3S10ph, binder concentration: 10 nM",0.00615 ± 8.7e-05
same,peptide microarray binding signal,"[2]; peptide modifications: H3K9me2 H3S10ph, binder concentration: 100 nM",0.0145 ± 0.0016
same,peptide microarray binding signal,[3]; [9],0.00119 ± 1.7e-05
same,peptide microarray binding signal,[3]; [10],0.000456 ± 3.6e-05
same,peptide microarray binding signal,[4]; [9],0.0144 ± 0.0017
same,peptide microarray binding signal,[4]; [10],0.00375 ± 0.00021
ARTKQTARKSTGG [H3 1-13 A R T K Q T A R Kme3 Sph T G G],peptide microarray binding signal,"[1]; peptide modifications: H3K9me3 H3S10ph, binder concentration: 50 nM",0.188 ± 0.014
same,peptide microarray binding signal,"[1]; peptide modifications: H3K9me3 H3S10ph, binder concentration: 500 nM",0.207 ± 0.011
same,peptide microarray binding signal,"[2]; peptide modifications: H3K9me3 H3S10ph, binder concentration: 10 nM",0.00597 ± 0.00034
same,peptide microarray binding signal,"[2]; peptide modifications: H3K9me3 H3S10ph, binder concentration: 100 nM",0.0173 ± 0.0046
same,peptide microarray binding signal,[3]; [11],0.00283 ± 0.001
same,peptide microarray binding signal,[3]; [12],0.000913 ± 0.00014
same,peptide microarray binding signal,[4]; [11],0.085 ± 0.021
same,peptide microarray binding signal,[4]; [12],0.049 ± 0.01
ARTKQTARKSTGG [H3 1-13 A R T K Q T A R Kme S T G G],peptide microarray binding signal,"[1]; peptide modifications: H3K9me1, binder concentration: 50 nM",0.0276 ± 0.00028
same,peptide microarray binding signal,"[1]; peptide modifications: H3K9me1, binder concentration: 500 nM",0.0642 ± 0.0027
same,peptide microarray binding signal,"[2]; peptide modifications: H3K9me1, binder concentration: 10 nM",0.0068 ± 0.00044
same,peptide microarray binding signal,"[2]; peptide modifications: H3K9me1, binder concentration: 100 nM",0.0424 ± 0.0055
same,peptide microarray binding signal,[3]; [13],0.00068 ± 2.9e-05
same,peptide microarray binding signal,[3]; [14],0.000628 ± 6.7e-06
same,peptide microarray binding signal,[4]; [13],0.00122 ± 7.3e-05
same,peptide microarray binding signal,[4]; [14],0.00098 ± 4.6e-05
ARTKQTARKSTGG [H3 1-13 A Rcit T Kme2 Q T A R K S T G G],peptide microarray binding signal,"[1]; peptide modifications: H3R2cit H3K4me2, binder concentration: 50 nM",0.00959 ± 0.00044
same,peptide microarray binding signal,"[1]; peptide modifications: H3R2cit H3K4me2, binder concentration: 500 nM",0.0222 ± 0.0016
same,peptide microarray binding signal,"[2]; peptide modifications: H3R2cit H3K4me2, binder concentration: 10 nM",0.0839 ± 0.0012
same,peptide microarray binding signal,"[2]; peptide modifications: H3R2cit H3K4me2, binder concentration: 100 nM",0.149 ± 0.043
same,peptide microarray binding signal,[3]; [15],0.126 ± 0.023
same,peptide microarray binding signal,[3]; [16],0.128 ± 0.017
same,peptide microarray binding signal,[4]; [15],0.00533 ± 0.00032
same,peptide microarray binding signal,[4]; [16],0.00352 ± 0.00019
ARTKQTARKSTGG [H3 1-13 A R T Kme3 Q T A R Kme3 S T G G],peptide microarray binding signal,"[1]; peptide modifications: H3K4me3 H3K9me3, binder concentration: 50 nM",0.0752 ± 0.0036
same,peptide microarray binding signal,"[1]; peptide modifications: H3K4me3 H3K9me3, binder concentration: 500 nM",0.159 ± 0.022
same,peptide microarray binding signal,"[2]; peptide modifications: H3K4me3 H3K9me3, binder concentration: 10 nM",0.582 ± 0.018
same,peptide microarray binding signal,"[2]; peptide modifications: H3K4me3 H3K9me3, binder concentration: 100 nM",0.742 ± 0.14
same,peptide microarray binding signal,[3]; [17],1 ± 0.19
same,peptide microarray binding signal,[3]; [18],1 ± 0.19
same,peptide microarray binding signal,[4]; [17],0.46 ± 0.11
same,peptide microarray binding signal,[4]; [18],0.321 ± 0.037
ARTKQTARKSTGG [H3 1-13 A R T K Q T A R Kac Sph T G G],peptide microarray binding signal,"[1]; peptide modifications: H3K9ac H3S10ph, binder concentration: 500 nM",0.0136 ± 0.00075
same,peptide microarray binding signal,"[2]; peptide modifications: H3K9ac H3S10ph, binder concentration: 100 nM",0.0173 ± 0.0011
same,peptide microarray binding signal,[3]; [19],0.000925 ± 2.1e-05
same,peptide microarray binding signal,[4]; [19],0.00113 ± 0.00013
ARTKQTARKSTGG [H3 1-13 A Rcit T Kac Q T A R K S T G G],peptide microarray binding signal,"[1]; peptide modifications: H3R2cit H3K4ac, binder concentration: 50 nM",0.0109 ± 0.00013
same,peptide microarray binding signal,"[1]; peptide modifications: H3R2cit H3K4ac, binder concentration: 500 nM",0.045 ± 0.0051
same,peptide microarray binding signal,"[2]; peptide modifications: H3R2cit H3K4ac, binder concentration: 10 nM",0.0563 ± 0.014
same,peptide microarray binding signal,"[2]; peptide modifications: H3R2cit H3K4ac, binder concentration: 100 nM",0.125 ± 0.011
same,peptide microarray binding signal,[3]; [20],0.00725 ± 0.0029
same,peptide microarray binding signal,[3]; [21],0.00656 ± 0.0011
same,peptide microarray binding signal,[4]; [20],0.00782 ± 0.0003
same,peptide microarray binding signal,[4]; [21],0.0049 ± 0.00038
ARTKQTARKSTGG [H3 1-13 A Rcit T K Q T A R Kac S T G G],peptide microarray binding signal,"[1]; peptide modifications: H3R2cit H3K9ac, binder concentration: 50 nM",0.0152 ± 0.00082
same,peptide microarray binding signal,"[1]; peptide modifications: H3R2cit H3K9ac, binder concentration: 500 nM",0.0454 ± 0.005
same,peptide microarray binding signal,"[2]; peptide modifications: H3R2cit H3K9ac, binder concentration: 10 nM",0.0489 ± 0.0051
same,peptide microarray binding signal,"[2]; peptide modifications: H3R2cit H3K9ac, binder concentration: 100 nM",0.0881 ± 0.024
same,peptide microarray binding signal,[3]; [22],0.0231 ± 0.0037
same,peptide microarray binding signal,[3]; [23],0.0127 ± 0.00061
same,peptide microarray binding signal,[4]; [22],0.00818 ± 0.001
same,peptide microarray binding signal,[4]; [23],0.00502 ± 0.00055
